# Screening results as filed in PubChem BioAssay.
# Many of the other results were omitted from the sample, so hits are more common in it than they were.
# KDM5B inh – blocks human KDM5B histone demethylase activity | Q9UGL1 | KDM5B demethylase, FDH-coupled NADH fluorescence (FDH is formaldehyde dehydrogenase) | Potency, µM (series often up to 57.7 µM), most hits filed as inhibitors | 2.6% of 220,000 active | AID 1347165; active = well fitted inhibition curve with a large enough effect; note: 0% is about no effect; nearly all actives have a fitted effect of over 70% in size
#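 Inhibition is measured as reduced NADH fluorescence generation from FDH coupling to formaldehyde release. Truncated KDM5BΔAP at 200 nM final acts on H3K4me3 peptide (12.5 µM in substrate mix) in pH 7.5 HEPES buffer with Tween-20, 30 min, room temperature.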
# * = called active by the depositor; i = inactive; + = active, no number. Potency is the fitted concentration of half-maximal effect.
SMILES,KDM5B inh
CNC(=O)c1cc(-c2cnn(C)c2)cc2c1OCCN2Cc1cccnc1,39.8µM*
Cc1cc(NCCCNc2ccccc2)nc(-c2cccnc2)n1,i
Cn1c2c(c3ccccc31)CN(C(=O)Nc1ccccc1)CC2,22.4µM*
CC(C)(C)c1ccc(C(CC(=O)O)NC(=O)c2ccc(F)cc2)cc1 (stereo not given),i
O=C(c1ccc(Br)cc1)N1CCN(c2cc(-c3ccc(Cl)cc3)[nH]n2)CC1,i
c1cncc(Nc2cc3c(cn2)CN(Cc2c[nH]c4ccccc24)CCN3)c1,i
O=C(Nc1ccc(Br)cc1)N1CCc2ccccc2C1,i
Cn1nc(C(=O)N2CCN(c3ccc(O)cc3)CC2)c2ccccc2c1=O,i
Cc1ccccc1C(=O)N1CCc2c(nc3cc[nH]n3c2=O)C1,28.2µM*
CCCNC(=O)C(C)NC(=O)Cc1ccc(S(=O)(=O)N2CCCCC2)cc1 (stereo not given),i
CC1(COCC2CC2)COc2ccc(C(=O)NCc3ccccc3)cc2N1 (stereo not given),35.5µM*
Cn1nc(C(=O)OCC(=O)Nc2ccc(Cl)c(C(F)(F)F)c2)c2ccccc2c1=O,i
CC(C)n1c(O)c(/C=C2\C=NN=C2c2ccccc2)sc1=S,i
COc1ccc(CNC(=O)c2nc(-c3ccc4cc[nH]c4c3)no2)cc1OC,i
Cc1ccc(C(=O)n2nc(C)c(S(=O)(=O)N3CCCCCC3)c2C)cc1C,i
O=S(=O)(NC(c1ccccc1)c1ccccc1)c1cccc2nsnc12,i
CC1(CCCCN2CCOCC2)COc2ccc(C(=O)Nc3ccc4[nH]ccc4c3)cc2N1 (stereo not given),i
COc1ccc2cc(C(=O)NCCOc3cccc(C)c3)[nH]c2c1,i
Cc1ccc(C)c(S(=O)(=O)Nc2ccc3c(c2)CCCN3C(=O)c2cccs2)c1,i
O=C(C1CCN(C(=O)N2CC3CC(C2)[C@H]2CCCC(=O)N2C3)CC1)N1CCN(c2ccccn2)CC1 (stereo not given in full),25.1µM*
Cc1cccc(CN2CCNc3cnc(OCc4cccnc4)cc3C2)c1,17.8µM*
O=C(NCCOc1ccccc1)C1CN(Cc2ccccc2)C(=O)N1 (stereo not given),i
COCCNC(=O)c1ccc2c(c1)N(C)C(CC(=O)NCC(C)(C)C)CO2 (stereo not given),28.2µM*
CN(C)CCNC(=O)c1nc2nc(-c3ccccc3)c(-c3ccncc3)cc2n1C,22.4µM*
COc1ccc2[nH]c(C(=O)N3CCc4ccccc4C3)c(C)c2c1,i
SMILES,KDM5B inh
Cc1ccsc1CN(C)C(=O)CCl,i
COc1ccccc1N(CC(=O)NCCSCc1ccccc1Cl)S(C)(=O)=O,i
O=C(O)c1ccc(-c2ccc(OC(F)(F)F)cc2)cc1,i
O=C(NCCc1noc(-c2ccccc2)n1)C1CCCC1,i
O=C(CCc1c[nH]c2ccccc12)OCC(=O)c1ccc(Cl)c([N+](=O)[O-])c1,i
O=C(NCC(O)c1ccccc1)C1CCC(CNS(=O)(=O)c2ccc(Cl)cc2)CC1 (stereo not given),i
COc1ccc(C(=O)NCCCc2ccccc2)cc1,i
CNC(=O)[C@@H]1C[C@@H](O)CN1C1CCN(C(=O)CCc2ccc(OC)cc2)CC1,i
COc1cccc(OC)c1C(=O)OCC(=O)c1ccc(Cl)cc1,i
COCCCNc1nc(-c2c(C)noc2C)cc2cc(CN(C)C)oc12,i
O=C(C1CCN(C(=O)N2CC3CC(C2)[C@H]2CCCC(=O)N2C3)CC1)N1CCCCC1 (stereo not given in full),i
CCc1ccc(CNC(=O)CN2C(=O)CSc3ccc(S(=O)(=O)N4CCOCC4)cc32)cc1,i
Cn1c(SCc2ccc(F)cc2)nc(=O)c2c1NC(=O)CC2c1ccc(F)c(Br)c1 (stereo not given),i
CC(C)CNC(=O)c1cc(C2CC2)nc2c1c(C1CCCN1)nn2C (stereo not given),79.4µM*
CN(CC(=O)N1CCN(c2ccccc2F)CC1)c1nnc(N2CCCC2=O)s1,i
NC(=O)CCC[C@@H]1[C@H]2CCCN3CCC[C@@H](CN1Cc1ccccc1)[C@@H]23,i
Cc1ccccc1-c1nc2cnccn2c1NCCC(=O)N(C)Cc1ccccc1,28.2µM*
CCn1c(CO)nnc1C1CC(NC(=O)CN2CCOCC2)C1 (stereo not given),i
CCN(Cc1ccncc1)C(=O)CC1C(=O)NCCN1CCc1ccccc1 (stereo not given),i
Cc1nc(N2CCCC2)cc(N2CCN(C(=O)c3ccccc3C(F)(F)F)CC2)n1,i
Cc1ccccc1Cc1c(C)nc2c(C(=O)N3CCC(Cc4nncn4CC4CC4)CC3)cnn2c1C,25.1µM*
Cn1nccc1C(=O)N1CCC(OC2CCN(Cc3cccnc3)CC2)CC1,i
Cc1noc2c(NC3CCN(C)CC3)cc(-c3cccs3)nc12,i
CNC(=O)CSc1nc2c(c(C(F)(F)F)c1C#N)CC(C(C)(C)C)CC2 (stereo not given),i
O=C(c1ccccc1F)N(Cc1ccc2cc[nH]c2c1)C1CC1,i
SMILES,KDM5B inh
COc1cccc(CN2C[C@@H](CO)[C@H](NC(=O)c3ccccc3)C2)c1,i
CCC1Oc2ccc(NS(=O)(=O)c3ccccc3)cc2CN(Cc2ccc(F)cc2)C1=O (stereo not given),i
Cc1cccc(C(=O)N2CCC(Cc3nncn3CC3CC3)CC2)c1,i
CC(C)c1noc(C2CCCN(Cc3cc(=O)c4cccc(F)c4[nH]3)C2)n1 (stereo not given),i
Cn1c(Cn2cccn2)nnc1C1CC(Nc2ncnc3ccsc23)C1 (stereo not given),i
COc1cccc(-c2ccnc(-c3nnc(C)n3Cc3ccccc3)c2)c1,35.5µM*
Cc1ccc(NCCC(=O)O)cc1,i
CN(C)CCNC(=O)c1nc(-c2ccc(N3CCN(C)CC3)cc2)cc2c1ccn2C,i
Clc1ccccc1-c1nnc2ccc(SCc3ccco3)nn12,i
N#Cc1cccc(C(=O)N2CCC3(CC2)NC(=O)N(Cc2ccccc2)C3=O)c1,i
COc1ccc(C(NC(=O)Cc2cccs2)C(=O)Nc2ccc3c(c2)OCO3)cc1 (stereo not given),i
COC[C@@H]1CN(C(=O)CCc2ccccc2OC)C[C@H]1c1ccncc1,i
Cc1ccc(Cn2c(C3CCN(C(=O)c4ccsc4)CC3)n[nH]c2=O)cc1,i
CC(C)N(CC(=O)NC(=O)NCc1ccccc1)Cc1ccccn1,i
COc1ccc(-c2nc(-c3c(C)noc3C)cc3c2cc(C)n3CCN(C)C)cn1,39.8µM*
Cc1ccc(-c2nc3cnccn3c2NCCC(=O)O)cc1,28.2µM*
CCc1nc2c(=O)n(CC(=O)N3CCN(c4ccc(Cl)cc4)CC3)nc(C)c2s1,i
O=C(O)CCC(=O)N1Cc2ccccc2CC2(CCCCN2CCc2ccccc2)C1 (stereo not given),+
Cc1oc(-c2cccc(C(F)(F)F)c2)cc1C(=O)NC(C)C,i
Cc1ccc(C2Cn3nnc(-c4noc(-c5ccccc5Cl)n4)c3CO2)cc1 (stereo not given),i
CC(=O)c1cn(CC(=O)NC2CCCCCC2)c2ccccc12,i
O=S(=O)(c1ccccc1)c1nnn2c1nc(NCc1ccc(F)cc1)c1ccccc12,i
CN(C)c1ccc(C(=O)N2CCN(C(=O)c3ccc(N(C)C)cc3)[C@H](C(=O)N[C@H](Cc3c[nH]c4ccccc34)C(N)=O)C2)cc1,28.2µM*
CCN(C(=O)CC1COc2ccc(C(=O)N(C)C)cc2N1C)C1CCOCC1 (stereo not given),i
Cc1nccn1CCNC(=O)C12CCCC=C1N(C1CCCC1)C(=O)CC2 (stereo not given),i
CCN(CC)c1ccc(C(=O)NCc2nnc3cc(-c4nc(C)no4)ccn23)cc1,i
COc1ccc(CN2Cc3[nH]nc(-c4cccc(C(F)(F)F)c4)c3CC2=O)cc1,i
